# Compound activity deposited in PubChem by National Center for Advancing Translational Sciences (NCATS).
# Shown are actives, neighbours in structure and some others; about 11% of the full set was active somewhere.
# IMPase Li cell: cell-permeable IMPase inhibitors with lithium potentiation. CHO-M1 cells, IP1 TR-FRET (IP-One), carbachol + lithium. Potency, µM (top dose mostly 59.4 µM), hits mostly inhibitors. hit rate 0.35% among 210,000; active means well fitted curve in the direction sought with a large enough effect; inconclusive means small, poorly fitted or top-dose-only effect, or another doubt; inactive means no such curve, though single readings can be large; an effect the other way counts as inactive or inconclusive;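 further: IP1 builds up when IMPase is blocked and the TR-FRET signal falls; nearly all actives have a fitted effect of over 50% in size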
#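 Test compounds were applied to CHO-M1 cells previously cultured for 16–30 h at 2000 per well. A small lithium amount accompanied them; after 30 min at 37C, IP1 was quantified by TR-FRET.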
# IMPase cell inh: IMPase inhibition in cells | P97697 | CHO-M1 cells, IP1 accumulation, HTRF TR-FRET ratio | inhibition (IP1 accumulation), % at 46.1 µM | 120,000 tested, under 10 active | AID 901; active means well fitted curve in the direction sought with a large enough effect in the signal ratio, not every such curve was filed as active; inconclusive means small, poorly fitted or top-dose-only effect, or a change in a side signal; inactive means no such curve, though single readings can be large or run the other way; the % refers to the signal ratio;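 further: cells stimulated with carbachol in lithium chloride buffer; higher means more IMPase inhibition seen as more IP1 and lower FRET ratio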
# Target sequence (P97697 whole entry, looked up): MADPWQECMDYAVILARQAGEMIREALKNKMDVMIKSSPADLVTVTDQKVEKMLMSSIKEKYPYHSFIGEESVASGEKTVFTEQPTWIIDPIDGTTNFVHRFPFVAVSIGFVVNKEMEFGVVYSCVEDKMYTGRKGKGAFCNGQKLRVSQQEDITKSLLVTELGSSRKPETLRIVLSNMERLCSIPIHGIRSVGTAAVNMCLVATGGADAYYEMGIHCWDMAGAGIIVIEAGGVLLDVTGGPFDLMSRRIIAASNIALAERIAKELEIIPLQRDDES
#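 In this qHTS, compounds (final up to 46 uM) act on CHO-M1 cells that are then activated through the M1 receptor with carbachol, in pH 7.4 buffer containing 50 mM LiCl, for 30 min. IP1 accumulation is quantified by the IP-One immunoassay.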
# ALDH1A1 block: ALDH1A1 (human) enzyme inhibition; Potency, µM (titrated, usually from 75.3 µM), hits mostly inhibitors; hit rate 7.3% among 220,000; AID 1030; P00352; Purified ALDH1A1, NADH fluorescence, propionaldehyde substrate
# Target sequence (P00352 whole entry, looked up): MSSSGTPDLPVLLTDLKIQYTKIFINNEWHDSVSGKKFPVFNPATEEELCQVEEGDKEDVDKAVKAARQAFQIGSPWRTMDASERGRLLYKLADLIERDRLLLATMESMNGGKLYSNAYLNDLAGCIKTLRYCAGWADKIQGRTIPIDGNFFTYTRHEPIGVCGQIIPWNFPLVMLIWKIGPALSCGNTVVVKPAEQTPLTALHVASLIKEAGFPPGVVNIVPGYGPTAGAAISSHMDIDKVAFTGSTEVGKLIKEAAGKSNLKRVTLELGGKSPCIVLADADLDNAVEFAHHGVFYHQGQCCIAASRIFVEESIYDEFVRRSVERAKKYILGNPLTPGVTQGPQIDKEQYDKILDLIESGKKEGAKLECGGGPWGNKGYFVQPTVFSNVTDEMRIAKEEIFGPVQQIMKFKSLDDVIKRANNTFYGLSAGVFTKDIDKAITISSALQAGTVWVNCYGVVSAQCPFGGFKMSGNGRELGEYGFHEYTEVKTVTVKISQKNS
# HPGD inh: HPGD (human) dehydrogenase inhibition; purified HPGD, NADH fluorescence kinetic, PGE2 substrate; Potency, µM, actives largely listed as inhibitors; hit rate 4.3% among 150,000
#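 NADH formation kinetics: reaction with 30 uM PGE2 and 1 mM NAD+ (final), 20 nM enzyme, Tris-HCl pH 8 with Tween 20, after 15 min compound preincubation at room temperature. Fluorescence change, last versus first of five reads.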
# 12-hLO inh: 12-hLO (ALOX12) enzyme inhibition. purified 12-hLO, xylenol orange hydroperoxide absorbance. Potency, µM (series often up to 57.1 µM), usual class: inhibitors. P18054. AID 1452. hit rate 0.12% among 150,000; active means well fitted curve in the direction sought with a large enough effect; inconclusive means small, poorly fitted or top-dose-only effect, or another doubt; inactive means no such curve, though single readings can be large; an effect the other way counts as inactive or inconclusive; further: nearly all actives have a fitted effect of over 55% in size
#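 Xylenol orange chromogenic assay: hydroperoxide from 12hLO oxidises Fe(II), giving red-shifted Fe(III)-XO absorbance. Conditions: 150 nM enzyme, 40 uM arachidonic acid, 25 mM Hepes pH 7.0, 0.01% Triton X-100, 30 min, room temperature.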
# PNC inhibitor: blocks assembly of the perinucleolar compartment; activity change (PNC), negative = inhibition, % at 10 µM; hit rate 3.1% among 140,000; PC3M PTB-GFP, PNC prevalence imaging, 16 h; hits give low values;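 active means readout at or below -70, meaning at least 70% loss of cells showing the perinucleolar compartment, a nuclear body marking cancer cells; inconclusive means readout between -30 and a set limit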
#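 Compounds are pinned in duplicate onto adhered PC3M cells stably expressing GFP-tagged PTB and incubated 16 h at 37 C. Cells are then fixed, nuclei stained with Hoechst, and PNC-positive cells counted.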
# Numbers stand for hits; i = inactive; ? = inconclusive; nt = no result shown; [ ] = remark or other dose. Unless noted, the call rests on the fitted dose curve; in most records, active means well fitted inhibition curve with a large enough effect (not every such curve was filed as active); inconclusive means small, poorly fitted or top-dose-only effect, or another doubt; inactive means no such curve, though single readings can be large or run the other way.
SMILES,IMPase Li cell,IMPase cell inh,ALDH1A1 block,HPGD inh,12-hLO inh,PNC inhibitor
Cc1onc(-c2ccccc2Cl)c1C(=O)O/N=C(\N)c1ccc([N+](=O)[O-])o1,nt,nt,12.6µM,nt,nt,nt
Cc1cc(NC(=O)CSc2ncnc3sc(C)c(C)c23)no1,?,nt,i,nt,nt,nt
CN(C)c1ccc(/C=C(/NC(=O)c2ccccc2)C(=O)N/N=C/c2ccc([N+](=O)[O-])c(O)c2)cc1,i,i[1.84 µM],4µM,16µM,i,i
COc1ccc(-n2nc3cc(C)c(NC(=S)NC(=O)c4ccccc4C)cc3n2)cc1,12.6µM,i,?,i,i,i
CC(C)OC(=O)CC12CN3CN(C1)CC(CC(=O)OC(C)C)(C3)C2=O,i,i,2.51µM,i,i,?
CN(C)c1nc(N)c(C(=O)Nc2cccnc2)nc1Cl,i,nt,?,?,i,nt
Cc1ccc(C(=O)Nc2ccc3oc(-c4ccc(C(C)(C)C)cc4)nc3c2)cc1,nt,i,nt,nt,nt,nt
O=S1(=O)N[C@H]2CC[C@@H]3NS(=O)(=O)N[C@H]4CC[C@H](N1)N4S(=O)(=O)N23,i,nt,i[13.5 µM],i,i[11.4 µM],nt
c1csc(C2=NNC(=NC3CCCCC3)SC2)c1,i,nt,?,nt,nt,nt
O=S(=O)(Nc1ccc2c(c1)OCO2)c1ccccc1,i,i,i,?,i,i
CCC(=O)N(CCC(Cc1ccccc1)c1ccco1)Cc1ccco1 (centres undefined),i,nt,14.1µM,nt,nt,nt
Cc1ccc(-c2c3c(=O)n(C)c(=O)n(C)c3c3c(C)nc4ccccc4n23)cc1,nt,i,nt,nt,nt,nt
CC1(C)CC(=O)c2sc(NC(=O)CN3C(=O)CCC3=O)nc2C1,i,i,?,?,i,i
CCC(CC(C)(C)O)C(=O)NNC(=S)Nc1ccccc1 (centres undefined),i,nt,25µM,nt,nt,nt
Cc1cccc(C(=O)N[C@H](C(=O)Nc2ccc(S(=O)(=O)NC3=NCCCCC3)cc2)C(C)C)c1,?,nt,20µM,nt,nt,nt
CCc1nnc(NS(=O)(=O)c2ccc(NC(=S)NC(=O)/C=C/c3ccc(C(C)C)cc3)cc2)s1,i,i,i,25µM,16µM,i
O=C(c1ccc(N2CCOCC2)cc1)c1cccs1,i,i[1.84 µM],?,13µM,i,?
C[C@]12CC[C@H]3c4ccc(O)cc4CC[C@@H]3[C@H]1CC[C@@H]2OP(=O)(O)O,i,nt,i[13.5 µM],i,i[11.4 µM],nt
CCOC(=O)CSc1nc2nc(C)cc(C)n2n1,i,i,i,i,i,i
COc1ccc(S(=O)(=O)N2CCN(C(=O)c3c(-c4ccccc4)noc3C)CC2)cc1,i,i,?,i,i,i
CC(=O)Nc1ccc(S(=O)(=O)Nc2ccc([N+](=O)[O-])cc2)cc1,i,nt,?,22µM,i,nt
Cc1nc2cc(NS(=O)(=O)c3ccc(Br)cc3)ccc2n1C,i,nt,i,nt,nt,nt
Clc1ccc(-n2ncc3c(NCc4cccs4)ncnc32)cc1,i,i,1.6µM,i,i,?
Cc1nonc1C(=O)N/N=C/c1ccc(O)c(O)c1,i,i,i,31.6µM,i,i
CCO[C@H]1OC(C(=O)N2CCOCC2)=C[C@@H](c2coc3ccccc3c2=O)[C@@H]1CCCO,i,nt,i,nt,nt,nt
SMILES,IMPase Li cell,IMPase cell inh,ALDH1A1 block,HPGD inh,12-hLO inh,PNC inhibitor
COc1ccc2cnn(-c3ccc(OC(F)(F)Cl)cc3)c(=O)c2c1OC,nt,nt,i,nt,nt,nt
CN1CCN(S(=O)(=O)c2ccc(NC(=S)NC(=O)c3ccc(Cl)cc3)cc2)CC1,nt,i,i,nt,?,i
COc1ccc(/C=C/C2=C[C@]3(C)C[C@]2(C)[C@H](c2ccc(OC)cc2)CC3=O)cc1,i,nt,i,i,i,nt
O=C(c1cccc(S(=O)(=O)NCc2ccccc2)c1)N1CCN(Cc2ccccc2)CC1,i,i,18µM,i,i,i
Nc1c(C(=O)Nc2ccc(Cl)c(C(F)(F)F)c2)sc2nc(-c3ccncc3)ccc12,nt,i,nt,nt,nt,nt
O=C(CN1C(=O)NC2(CCCCCC2)C1=O)N1CCC(Cc2ccccc2)CC1,i,?,22µM,i,i,i
CCOC(=O)N1CCN(S(=O)(=O)c2ccc(OC)c(Cl)c2Cl)CC1,i,i,?,i,i,i
COc1ccc(CN(C(=O)c2nsc(Cl)c2Cl)C(C(=O)NC2CCCC2)c2ccc(C)cc2)cc1 (centres undefined),i,nt,13µM,i,i,i
Fc1ccccc1CSc1ccc(-c2ccco2)nn1,i,nt,28µM,nt,nt,nt
O=C(CN1C(=O)COc2ccccc21)Nc1ccc2c(c1)OCCO2,i,i,i,i,i,?
CN1CCC2(CC1)N=C(c1ccc(F)cc1)C(=S)N2C(=O)c1ccc(C(C)(C)C)cc1,nt,i,17.8µM,nt,i,i
CN(C)CCC#CC(O)(c1ccccc1)c1ccccc1,i,nt,25µM,i,i,i
CCOC(=O)c1sc2ncn(/N=C/c3ccccn3)c(=O)c2c1C,i,?,?,i,i,i
Cc1ccc(S(=O)(=O)/N=C/c2ccc(N(C)C)cc2)cc1,i,nt,12.6µM,i,i,i
O=C(O)c1ccc(CSc2n[nH]c(-c3ccco3)n2)cc1,i,i,?,2.8µM,i,i
Cc1cccc(C(=O)NC(=S)NNC(=O)COc2c(C)cccc2C)c1,i,nt,?,i,i,i
NC(N)=NS(=O)(=O)c1ccc(NC(=S)NC(=O)c2ccc3c(c2)OCO3)cc1,?,nt,25µM,nt,nt,nt
COc1ccc2sc(/C=C/c3ccccc3O)[n+](C)c2c1,i,nt,i,nt,nt,nt
COCCn1c(=O)c(-c2cc(F)cc(F)c2)nc2cnc(Nc3cccc(OC)c3)nc21,i,nt,i,i,i,nt
CCN(CC)S(=O)(=O)c1cccc(C(=O)Oc2cccc(NC(=O)c3cccs3)c2)c1,i,nt,i,i,i,-108.4
O=c1cnc2cnc(Oc3ccccc3)nc2n1CCc1ccccc1,i,nt,?,i,i,nt
CCOc1cc(/C=N/NS(=O)(=O)c2ccccc2)ccc1OS(=O)(=O)c1ccc(C)cc1,i,i,8.9µM,i,i,i
CC(NC(=S)Nc1ccc(S(=O)(=O)N2CCOCC2)cc1)C1CC2CCC1C2 (centres undefined),i,nt,20µM,i,?,i
Cc1nc([N+](=O)[O-])c(SCC(N)=O)n1Cc1ccccc1,i,nt,?,nt,nt,nt
CCCCCCCCCCCCCCCCCC(=O)O[C@H](CC(=O)O)C[N+](C)(C)C,nt,i,nt,nt,i,nt
CC(=O)N1CCC[C@@]2(CCN(Cc3ccc(C#N)cc3)C2)C1,i,nt,i,i,i,nt
COc1ccc(C(=O)N2CCN(Cc3cn[nH]c3-c3ccc(OC)cc3F)CC2)cc1,i,nt,1µM,nt,nt,nt
